Measured values reported in PubChem BioAssay AID1117319 (Southern Research Institute, 2015).
About 1,500 (0.58%) of roughly 260,000 compounds were called active. Inconclusive results (about 5%) are left out.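 Rule for the calls: active = inhibition above a set limit at one or more doses, reproduced on every date tested; inconclusive = results disagree between test dates, or hit never tested in dose response; inactive = the rest.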 These entries were drawn from the full list. Results with a measured potency or affinity are listed apart.

Molecular target: Virion infectivity factor (Human immunodeficiency virus type 1 group M subtype B (isolate BH10)) + Virion infectivity factor (Human immunodeficiency virus type 1 group M subtype B (isolate BRU/LAI)) + Virion infectivity factor (Human immunodeficiency virus type 1 group M subtype B (isolate PCV12)) + Virion infectivity factor (Human immunodeficiency virus type 1 group M subtype B (isolate HXB2)) + DNA dC->dU-editing enzyme APOBEC-3G (Homo sapiens) (UniProt P69720+P69721+P69722+P69723+Q9HC16)
Test: HIV-1 Vif–A3G interaction blockers – biochemical, TR-FRET, GST-Vif 1-94, biotin-A3G peptide, dose response retest, primary screen (AID 1117319);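 note: Vif residues 1-94 fused to GST binding biotinylated APOBEC3G peptide 110-148; 0% = full assay without inhibitor and 100% = GST in place of GST-Vif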
Conditions: TR-FRET GST-Vif / biotin-A3G peptide binding; stronger effect = higher value

inhibition, inactive:
O=C(c1cc(-c2ccccc2)nn1-c1ccccc1)N1CCN(S(=O)(=O)c2ccc(F)cc2)CC1 -4.9%
CCOC(=O)c1c(C)oc2c1c(C=NCCO)c(O)c1ccccc12 14.7%
CCOC(=O)c1c(C)oc2c1c(C=NCC1CCCO1)c(O)c1ccccc12 (stereo unspecified) 25.6%
CNS(=O)(=O)c1cccc(C(=O)OCC(=O)c2ccc3[nH]c(=O)[nH]c3c2)c1 4.94%
COc1ccccc1NC(=S)NC(NC(C)=O)C(Cl)(Cl)Cl (stereo unspecified) -2.68%
O=C(CCC(=O)N1CCN(c2ccccc2F)CC1)c1ccc(F)cc1 0.58%
Cc1cccn2c(=O)nc(SCC(=O)N3CCCCC3)nc12 -0.7%
Cc1cc(=O)n2nc(-c3ccc(C(F)(F)F)cc3)sc2n1 0.75%
CCOc1ccc(/C=C/C(=O)Nc2ccc(N3CCOCC3)cc2)cc1 3.96%
CCN(CC)S(=O)(=O)c1ccc(/C=C/C(=O)Nc2ccccc2N2CCOCC2)cc1 28.5%
CCNC(=O)COC(=O)c1ccc(S(=O)(=O)N2CCCCCC2)cc1 -4.99%
CC(C)Cc1cc(C(=O)N2CCC(N3CCC(C(=O)N4CCOCC4)CC3)CC2)n[nH]1 12.3%
CCCCN(C)C(=O)c1nc2ccccn2c1CN1CCN(c2ccccn2)CC1 -11.9%
COCCn1nnnc1C(c1cc2cc(C)ccc2[nH]c1=O)N1CCc2ccccc21 (stereo unspecified) 17%
Cc1cc(NC(=O)CSc2nnc(Cc3cccn3C)n2CCc2ccccc2)no1 24.2%
CC1(C)Cc2cccc(OCC(=O)OCc3nnc(-c4ccccc4)o3)c2O1 -2.78%
C/C(=N\NC(=O)Cc1cccn1C)c1ccco1 20.2%
CC(/C=N/NC(=O)Cc1cccs1)=C\c1ccco1 12.2%
CC(=O)Nc1ccc2c(c1)nc(C)n2-c1ccccc1 -9.18%
O=C1CC(c2ccc(O)cc2)Oc2cc(O)cc(O)c21 (stereo unspecified) 10.3%
O=C1C[C@@H](c2ccc(O)cc2)Oc2cc(O)cc(O)c21 2.93%
Cc1n[nH]c(C)c1S(=O)(=O)N(C)Cc1ccco1 0%
Cc1noc(C)c1COc1ccc(C(=O)OCC(=O)N2CC(=O)Nc3ccccc32)cc1 2.4%
CCC(=O)c1ccc(OCC(=O)OCC(=O)N2c3ccccc3NC(=O)C2(C)C)cc1 0.69%
CS(=O)(=O)N(CC(=O)N1CCCCCC1)c1ccc2c(c1)OCCO2 0.11%
CCC(=O)Nc1nc2ccc([N+](=O)[O-])cc2s1 1.71%
